“And” between values parts separate entries of the source, which are not always exact repeats. Equal values may be shown once. The whole screen tested about 5,500 compounds, of which about 2,000 (36%) were called active. About 18% were inconclusive and are not listed. The list shows a part of the results. A number with no mark means an inactive call. Cut-off read from the data, not from the text of the source: active = normalized growth mostly below about 0.91 (no sharp cut-off); inconclusive = no clear call, values can overlap the other calls; inactive = mostly above about 0.92.
Assay: chemical genetic growth profiling, strain panel (AID 1159580);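 note: tested at 20 µM; growth read once vehicle control cultures reached saturation at 30 °C; 1 = growth at the plate median or of vehicle wells; lower values mean less growth of the strain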
Settings: S. cerevisiae deletion strains, growth OD

C#CC1(O)CCC2C3CCC4=CC(=O)CCC4(C)C3CCC21C (stereo unspecified)
normalized growth (locus YAL021C, strain ccr4, active compounds read low): 0.973 | normalized growth (locus YAL026C, strain drs2, active compounds read low): 0.982 | normalized growth (locus YAL030W, strain snc1, active compounds read low): 0.995 | normalized growth (locus YBL061C, strain skt5, active compounds read low): 0.96 | normalized growth (locus YBR009C, strain hhf1, active compounds read low): 0.979 | normalized growth (locus YBR021W, strain FUR4, active compounds read low): 0.985 | normalized growth (locus YBR023C, strain chs3, active compounds read low): 0.981 | normalized growth (locus YBR171W, strain sec66, active compounds read low): 0.981 | normalized growth (locus YBR229C, strain ROT2, active compounds read low): 0.985 | normalized growth (locus YBR231C, strain swc5, active compounds read low): 0.977 | normalized growth (locus YBR279W, strain paf1, active compounds read low): 0.985 | normalized growth (locus YCL011C, strain gbp2, active compounds read low): 0.994 | normalized growth (locus YCL016C, strain dcc1, active compounds read low): 0.968 | normalized growth (locus YCL029C, strain bik1, active compounds read low): 0.984 | normalized growth (locus YCL069W, strain vba3, active compounds read low): 1 | normalized growth (locus YCR088W, strain abp1, active compounds read low): 0.992 | normalized growth (locus YDL005C, strain med2, active compounds read low): 0.976 | normalized growth (locus YDL035C, strain GPR1, active compounds read low): 0.981 | normalized growth (locus YDL040C, strain nat1, active compounds read low): 0.97 | normalized growth (locus YDL074C, strain BRE1, active compounds read low): 1.01 | normalized growth (locus YDL101C, strain DUN1, active compounds read low): 0.979 | normalized growth (locus YDL185W, strain tfp1, active compounds read low): 0.981 | normalized growth (locus YDL192W, strain arf1, active compounds read low): 0.98 | normalized growth (locus YDR001C, strain nth1, active compounds read low): 0.977 | normalized growth (locus YDR069C, strain doa4, active compounds read low): 0.933 | normalized growth (locus YDR101C, strain arx1, active compounds read low): 1.02 | normalized growth (locus YDR137W, strain rgp1, active compounds read low): 1.19 [resistant] (active) | normalized growth (locus YDR159W, strain sac3, active compounds read low): 0.937 | normalized growth (locus YDR162C, strain NBP2, active compounds read low): 0.971 | normalized growth (locus YDR195W, strain ref2): 0.975 | normalized growth (locus YDR297W, strain sur2, active compounds read low): 0.98 | normalized growth (locus YDR318W, strain mcm21, active compounds read low): 0.97 | normalized growth (locus YDR334W, strain swr1, active compounds read low): 0.954 | normalized growth (locus YDR335W, strain msn5, active compounds read low): 0.981 | normalized growth (locus YDR388W, active compounds read low): 0.976 | normalized growth (locus YDR392W, strain spt3, active compounds read low): 0.918 | normalized growth (locus YDR502C, strain sam2, active compounds read low): 0.985 | normalized growth (locus YEL003W, strain gim4, active compounds read low): 0.976 | normalized growth (locus YEL037C, strain rad23, active compounds read low): 0.969 | normalized growth (locus YEL061C, strain CIN8 (second series), active compounds read low): 0.965 | normalized growth (locus YEL061C, strain CIN8, active compounds read low): 0.996 | normalized growth (locus YER015W, strain faa2, active compounds read low): 0.992 | normalized growth (locus YER016W, strain bim1, active compounds read low): 0.996 | normalized growth (locus YER110C, active compounds read low): 0.968 | normalized growth (locus YER111C, strain swi4, active compounds read low): 0.99 | normalized growth (locus YER155C, strain BEM2 (second series), active compounds read low): 1.02 | normalized growth (locus YER155C, strain BEM2, active compounds read low): 0.982 | normalized growth (locus YER167W, strain BCK2, active compounds read low): 0.994 | normalized growth (locus YFR010W, strain ubp6, active compounds read low): 0.995 | normalized growth (locus YGL078C, strain dbp3, active compounds read low): 0.95 | normalized growth (locus YGL086W, strain mad1, active compounds read low): 1.01 | normalized growth (locus YGL167C, strain pmr1, active compounds read low): 0.976 | normalized growth (locus YGL173C, strain kem1, active compounds read low): 0.986 | normalized growth (locus YGL227W, strain vid30, active compounds read low): 0.983 | normalized growth (locus YGL240W, strain doc1, active compounds read low): 0.987 | normalized growth (locus YGL248W, strain PDE1, active compounds read low): 0.99 | normalized growth (locus YGL253W, strain hxk2, active compounds read low): 0.978 | normalized growth (locus YGR135W, strain pre9, active compounds read low): 0.947 | normalized growth (locus YGR252W, strain gcn5, active compounds read low): 0.956 | normalized growth (locus YHR013C, strain ard1, active compounds read low): 0.994 | normalized growth (locus YHR027C, strain rpn1, active compounds read low): 0.948 | normalized growth (locus YHR030C, strain SLT2, active compounds read low): 0.998 and 1 | normalized growth (locus YHR079C, strain IRE1 (second series), active compounds read low): 0.983 | normalized growth (locus YHR079C, strain IRE1, active compounds read low): 1 | normalized growth (locus YHR094C, strain hxt1, active compounds read low): 0.968 | normalized growth (locus YHR129C, strain ARP1, active compounds read low): 0.999 | normalized growth (locus YHR142W, strain chs7, active compounds read low): 0.98 | normalized growth (locus YHR200W, strain rpn10, active compounds read low): 0.986 | normalized growth (locus YIL066C, strain RNR3, active compounds read low): 0.989 | normalized growth (locus YIL073C, strain SPO22, active compounds read low): 0.933 | normalized growth (locus YIL125W, strain kgd1, active compounds read low): 0.978 | normalized growth (locus YIR030C, strain dcg1, active compounds read low): 0.984 | normalized growth (locus YJL092W, strain hpr5, active compounds read low): 0.977 | normalized growth (locus YJL095W, strain BCK1 (second series), active compounds read low): 0.981 | normalized growth (locus YJL095W, strain BCK1, active compounds read low): 0.981 and 1.01 | normalized growth (locus YJL115W, strain asf1, active compounds read low): 0.954 | normalized growth (locus YJL129C, strain trk1, active compounds read low): 0.97 | normalized growth (locus YJL134W, strain LCB3, active compounds read low): 0.983 | normalized growth (locus YJL154C, strain vps35, active compounds read low): 0.972 | normalized growth (locus YJL164C, strain tpk1, active compounds read low): 0.978 | normalized growth (locus YJL166W, strain qcr8, active compounds read low): 0.983 | normalized growth (locus YJL168C, strain set2, active compounds read low): 0.977 | normalized growth (locus YJL187C, strain SWE1 (second series), active compounds read low): 1.01 | normalized growth (locus YJR043C, strain POL32, active compounds read low): 1.03 | normalized growth (locus YJR066W, strain TOR1, active compounds read low): 0.957 | normalized growth (locus YJR075W, strain HOC1, active compounds read low): 1

— PubChem BioAssay AID1159580 (chemical genetic matrix, 2015)
